From PubChem BioAssay
A selection: hits, their analogues and other compounds. The true share with any hit is near 19%.
HT1080NT lethal: qHTS for induction of synthetic lethality in tumor cells producing 2HG: qHTS for the HT-1080-NT fibrosarcoma cell line; HT-1080-NT fibrosarcoma viability, CellTiter-Glo ATP luminescence, 48 h; AID 686970, 2013; Potency, µM (doses to about 46.1 µM), for inactives: at the highest dose activity, negative = less viability, most hits filed as cytotoxic; hit rate 1.6% among 360,000;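 further: NT is the 2HG producing partner of a matched IDH1 knockdown line; potency means the concentration at half of the fitted maximal effect; 0% = DMSO-treated cells and -100% = media-only wells without cells; nearly all actives have a fitted effect of over 55% in size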
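Toxicity toward the 2HG-producing NT line was scored as %Activity, normalised to DMSO and no-cell wells, from CellTiter-Glo luminescence after 48 hours' treatment.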
HT1080 IDH1KD tx: qHTS for induction of synthetic lethality in tumor cells producing 2HG: qHTS for the HT-1080-IDH1KD cell line. HT-1080 IDH1 knockdown viability, ATP luminescence, 48 h. hit rate 2% among 360,000. Potency, µM (highest dose often 46.1 µM), without a hit: at the highest dose activity, negative = toxicity, most hits filed as cytotoxic;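 further: potency means the concentration at half of the fitted maximal effect; 0% = DMSO wells and -100% = cell-free medium wells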
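Assay cells: HT-1080 with IDH1 knockdown, 750 per well, RPMI/5% FBS. Exposure: 48 h at 37 °C following 2 h pre-incubation. Read: CellTiter-Glo luminescence; fitted concentration-response, curve class assigned.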
TDP1 cell noCPT: qHTS for Inhibitors of human tyrosyl-DNA phosphodiesterase 1 (TDP1): qHTS in cells in absence of CPT; DT40 Tdp1-/- hTDP1 cells, no CPT, ATP luminescence, 48 h; Potency, µM (top dose mostly 46.2 µM), inactives show at the top dose activity change, negative = growth inhibition, hits mostly inhibitors; hit rate 15% among 420,000; further: potency means the concentration at half of the fitted maximal effect; nearly all actives have a fitted effect of over 55% in size
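A cellular qHTS used chicken DT40 cells lacking endogenous Tdp1 but carrying stably transfected human TDP1. Compounds were applied without camptothecin, and cell growth kinetics were judged by ATP-dependent luminescence after ≥48 hr.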
IL1B secr inh: qHTS for Inhibitors of Inflammasome Signaling: IL-1-beta AlphaLISA Primary Screen. hit rate 4.7% among 360,000. activity change, % at 57.5 µM. AID 743279, 2014. THP-1 LPS/ATP IL-1B secretion, AlphaLISA, 16 h; stronger effect = lower value; in the data active means activity change below about -50%; inconclusive means mostly about -30% to -49%
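Secreted IL-1B measured by AlphaLISA bead assay after 16 h compound exposure of THP-1 cells; compounds (final up to 57.5 uM) added 1 h before LPS (250 ng/mL) and ATP (1.25 mM) stimulation; lower signal means less secretion.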
DT40 TDP1 CPT: qHTS for Inhibitors of human tyrosyl-DNA phosphodiesterase 1 (TDP1): qHTS in cells in presence of CPT | Potency, µM (doses to about 46.2 µM), for inactives: at the top dose activity change, negative = growth inhibition, hits mostly inhibitors | hit rate 12% among 420,000 | chicken DT40 Tdp1-/-;hTDP1 cells + 20 nM CPT, ATP luminescence, 48 h | AID 686979, 2013; further: potency means the concentration at half of the fitted maximal effect; nearly all actives have a fitted effect of over 55% in size
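Chicken DT40 Tdp1-/- cells stably complemented with human TDP1 were seeded at 400 cells/well in medium containing 20 nM camptothecin, exposed to pin-transferred compounds, and grown at 37 °C for at least 48 hr. Viability was read as ATP luminescence.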
* marks the source's active call; other numbers are inactive results; i = inactive; ? = inconclusive; . = not tested or not shown; [ ] = another dose, or the depositor's remark. Unless noted, the call rests on the fitted dose curve; in most records, active means well fitted curve in the direction sought with a large enough effect; inconclusive means small, poorly fitted or top-dose-only effect, or another doubt; inactive means no such curve, though single readings can be large; an effect the other way counts as inactive or inconclusive. Unless noted, on the % scale 0 is the no-effect control and ±100 the full control effect.

SMILES	HT1080NT lethal	HT1080 IDH1KD tx	TDP1 cell noCPT	IL1B secr inh	DT40 TDP1 CPT
O=C1NC(c2ccccc2)=C(c2ccc3ccccc3n2)C(c2ccncc2)N1 (stereo not drawn)	-7.7%	-5.2%[9.24 µM]	-2.3%	1.4	-13.2%
O=C(O)CCCN1C(=O)/C(=C\C(Cl)=C\c2ccccc2)SC1=S	?	?	20.6µM*	-95.4*	18.4µM*
COc1ccc(F)c(CN2CCCC(CO)(Cc3cccc(Cl)c3)C2)c1 (stereo not drawn)	-8.4%	-11.1%	?	-7.2	?
Cc1nc2ccc(NS(=O)(=O)c3c(C)c(C)cc(C)c3C)cc2s1	?	23.1µM*	20.6µM*	8.8	?
CCOc1ccc(CNC(=O)c2ccc3c(c2)N(CC)CCS3)cc1	-4.2%	9.6%	?	-25.9	?
CC1CN(C)C(C)c2c1oc1ccc(N)cc21 (stereo not drawn)	-13.8%	-7.7%	10.3µM*	0.0	?
Cc1cc(Cl)c(S(=O)(=O)NC(C(=O)O)C(C)C)cc1OCC(=O)NC1CCCCC1 (stereo not drawn)	9.0%	7.8%	-4.9%	32.4	2.6%
Cc1ccc(-c2nnn(C(C)C(=O)N3c4ccccc4CCc4ccccc43)n2)cc1 (stereo not drawn)	-16.2%	-7.8%	29.1µM*	-1.4	?
CCOc1cc(/C=N\NC(=O)CC(=O)NCCc2ccccc2)ccc1O	-0.4%	3.8%	-0.2%	77.3	-5.1%
FC(F)Oc1ccc(-n2cc(-c3ccccc3)[n+]3c2CCCCC3)cc1	-11.5%	-4.7%	5.8µM*	-22.7	5.17µM*
O=C(COc1nsnc1N1CCOCC1)Nc1cccc(Cl)c1	6.9%	-0.2%	-12.4%	-1.8	-5.3%
COC(=O)c1ccc(C(c2c(C)n(C)n(-c3ccccc3)c2=O)c2c(C)n(C)n(-c3ccccc3)c2=O)cc1	10.8%	8.6%	27.2%	18.9	-11.4%
Cc1ccc(CNC(=O)c2ccc(CSCc3ccc(Cl)cc3)o2)cc1	.	.	16.4µM*	.	?
COc1cccc(NC(=O)Cn2c(=O)n(-c3ccc(CC(=O)NCC4CCCO4)cc3)c(=O)c3ccccc32)c1 (stereo not drawn)	.	.	?	.	-17.9%
O=C(NCCc1ccccn1)C1CC12CCN(C(=O)c1ccccc1Cl)CC2 (stereo not drawn)	.	.	6.4%	.	2.7%
CC(CNC(=O)c1ccc2nc(Cc3ccccc3)oc2c1)c1ccccc1 (stereo not drawn)	.	.	16.4µM*	.	?
COc1ccc(S(=O)(=O)N(CC(C)C)CC(C)C)c2cccnc12	0.3%	-1.6%	?	-9.4	?
COC(=O)C(NC(=O)c1ccccc1C)(Nc1ncc(S(=O)(=O)c2ccc([N+](=O)[O-])cc2)s1)C(F)(F)F (stereo not drawn)	?	?	?	-23.3	?
COc1ccc(CNC(=O)CCS(=O)(=O)c2cc3c(cc2Cl)NC(=O)CO3)cc1	1.3%	1.0%	-2.5%	-2.3	6.5%
Cc1nn(Cc2ccccc2)c(C)c1C(=O)NCCN1C(=O)S/C(=C\c2ccccc2)C1=O	0.4%	10.3%	?	-1.6	20.6µM*
COc1ccccc1CN1C[C@@H]2C[C@@H](c3cccc(C)c3)N3CCC[C@@]23C1=O	-27.6%	-0.6%	?	-21.5	-24.7%
CC(C)[C@@H](NC(=O)C1CCC(CNC(=O)[C@H](Cc2ccccc2)NC(=O)OC(C)(C)C)CC1)C(=O)O (stereo partly drawn)	0.6%	14.6%	-2.6%	4.8	0.9%
CCOC(=O)[C@]12CCCC=C1N(CCC1=CCCCC1)C(=O)[C@H](CC(=O)N1CCC(c3ccccc3)CC1)C2	?	?	14.6µM*	-8.4	?
COC(=O)[C@@]12CCCN1[C@H](c1ccc(-c3cccc(Cl)c3)cc1)[C@H]1C(=O)N(C)C(=O)[C@H]12	-4.6%	-9.0%	9.2µM*	-1.3	23.1µM*
CCCOc1cc(C)c(Cl)cc1S(=O)(=O)N(CC)CC	3.1%	0.4%	?	-18.3	18.4µM*
SMILES	HT1080NT lethal	HT1080 IDH1KD tx	TDP1 cell noCPT	IL1B secr inh	DT40 TDP1 CPT
C=CCn1c(SCC(=O)c2[nH]c(C)c(C(=O)OCC)c2C)nc2scc(-c3ccc(OC)cc3)c2c1=O	-19.9%	-18.2%	14.6µM*	44.5	9.2µM*
COC(=O)[C@@]1(Cc2ccc(F)cc2)[C@H]2c3cc(C(=O)N4CCCC4)n(CCO)c3C[C@H]2CN1C(=O)c1ccccc1	-5.2%	-1.8%	-21.7%	-7.6	?
CCn1c(CC2C(=O)Nc3ccccc32)nc2ccccc2c1=O (stereo not drawn)	.	.	?	.	-12.1%
Cc1ccc(S(=O)(=O)N2CCC(C(=O)N3CCCCCCC3)CC2)cc1C	-0.4%	-16.6%	?	-15.3	16.4µM*
COCc1cc(=O)[nH]c(Nc2nc3ccccc3o2)n1	-28.4%	?	8.91µM*	54.3	10µM*
Cc1ccc(CN2CCSc3ccc(C(=O)NC4CCCC4)cc32)cc1	-1.3%	-1.1%	?	-10.1	16.4µM*
c1ccc(COc2ncnc3c2ncn3CCCNCc2ccc3c(c2)OCO3)cc1	-4.2%	-13.3%	?	-16.9	?
Cc1ncc(CN2CCCCC2C(=O)Nc2ccc(Oc3ccccc3)nc2)cn1 (stereo not drawn)	8.3%	9.5%	-14.7%	-5.1	6.1%
COc1ccc(C(=O)N(C)CC2CCN(CCc3cccc(C(F)(F)F)c3)CC2)cc1C	-8.0%	1.3%	?	-60.6*	?
COc1ccc(Nc2cc(C(=O)NCCCN3CCOCC3)c3ccccc3n2)cc1OC	-1.6%	-2.9%	?	-20.6	29.1µM*
O=C(Nc1cccc2ccccc12)c1ccc([N+](=O)[O-])o1	?	13µM*	25.9µM*	-97.1*	14.6µM*
CN(C)S(=O)(=O)Oc1cccc(C(=O)Nc2ccc(Cl)cc2)c1	1.6%	?	11.6µM*	-62.9*	8.2µM*
CCOC(=O)/C(=C/Nc1ccc(F)c(F)c1)[N+](=O)[O-]	-3.6%	-2.2%	4.2%	-7.4	4.1%
COc1ccc(C(=O)Nc2ccc3[nH]ccc3c2)cc1	18.4µM*	20.6µM*	25.9µM*	-16.4	?
O=C1CCN(S(=O)(=O)c2ccccc2)N1	1.9%	22.0%	9.1%	-1.4	-1.3%
COc1cc(C2c3cc4c(cc3OC(NCCc3ccccc3)C2C)OCO4)cc(OC)c1OC (stereo not drawn)	1.03µM*	1.03µM*	0.82µM*	41.1	1.03µM*
CCOc1ccc(CN2CCC(C(=O)Nc3cccc(-c4ccn[nH]4)c3)CC2)cc1Cl	18.4µM*	?	?	-76.4*	?
CNC(=O)c1ccsc1NC(=O)c1ccc2c(c1)CCCC2	-17.9%	-8.5%	?	-55.2*	?
